Screening results: PubChem, National Center for Advancing Translational Sciences (NCATS)
HCV inh – qHTS Assay for Inhibitors of Hepatitis C Virus (HCV). Huh7.5.1 HCVcc-Cre infection, luciferase reporter, 44 h. Potency, µM (top dose mostly 41.8 µM), inactives show top-dose activity change, negative = inhibition, most hits filed as inhibitors. actives 3.4% (n = 340,000); note: potency is the fitted concentration of half-maximal effect
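Compounds are dispensed onto cells plated 4 h earlier at 1,000 per well, with HCVcc-Cre virus (about 0.5 moi) added next. Following 44 h of culture, luminescent signal is measured for 15 sec after 15 min with substrate at room temperature.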
Pf growth 96h – Primary qHTS for delayed death inhibitors of the malarial parasite plastid, 96 hour incubation | P. falciparum luciferase reporter growth, 96 h | Potency, µM (series often up to 28.7 µM), inactives show at the top dose activity change, negative = inhibition, actives largely listed as inhibitors | actives 6.9% (n = 320,000); note: potency is the fitted concentration of half-maximal effect
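Infected RBCs, 2% Hct / 0.05% parasitemia final; luciferase-reporter P. falciparum; cpd 96 h, 37 C, 5% CO2; luciferase detection reagent; luminescence.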
Marburg entry inh – qHTS for inhibitors of binding or entry into cells for Marburg Virus. actives 1.8% (n = 300,000). Potency, µM (series often up to 37.8 µM), without a hit: at the top dose activity change, negative = inhibition, hits mostly inhibitors. AID 540276, 2011. Marburg virus pseudotyped entry inhibition, cell reporter; calls by dose curve; tested in HEK293 cells; note: potency is the fitted concentration of half-maximal effect
LASV entry inh – qHTS for Inhibitors of binding or entry into cells for Lassa Virus; Lassa virus pseudotype entry inhibition, cell reporter; Potency, µM (titrated, usually from 37.9 µM), for the others: top-dose activity change, negative = inhibition, usual class: inhibitors; AID 540256, 2011; actives 1.2% (n = 300,000); calls by dose curve; tested in HEK293 cells; note: potency is the fitted concentration of half-maximal effect; nearly all actives have a fitted effect of over 50% in size
HCMV inh – qHTS Assay for inhibitors of the human cytomegalovirus (HCMV) | AID 1259415, 2018 | HFF cells, HCMV-luciferase reporter, 72 h; stronger effect = lower value | activity change, negative = inhibition, % at 57.5 µM | actives 4.5% (n = 410,000); in the data active = activity change below about -60%; inconclusive = no clear call, values can overlap the other calls; inactive = above about -39%
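Luciferase read-out from HCMV-luciferase-infected HFFs (MOI 1 PFU/cell) 72 h post infection at 37C; compounds added after 16 h cell attachment; activity normalized between buffer-only basal and Salinomycin (10uM) inhibitor controls.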
Pf growth 48h – Primary qHTS for delayed death inhibitors of the malarial parasite plastid, 48 hour incubation; P. falciparum luciferase growth in erythrocytes, 48 h; Potency, µM (doses to about 28.7 µM), for the others: at the highest dose activity change, negative = inhibition, hits mostly inhibitors; actives 5.9% (n = 310,000); AID 504832, 2011; note: potency is the fitted concentration of half-maximal effect
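Luciferase-expressing P. falciparum in infected erythrocytes (2% hematocrit, 0.1% parasitemia final) in RPMI 1640/0.5% Albumax were exposed to compound for 48 hours at 37 C, 5% CO2; growth read as luminescence.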
Active calls of the source: *; u = inconclusive; x = not tested or not shown; [ ] = remark or other dose. The list is not random: actives were taken first. Their share in the collection is about 14%. Unless noted, calls come from the whole dose curve; as a rule, active = well fitted inhibition curve with a large enough effect; inconclusive = small, poorly fitted or top-dose-only effect, or another doubt; inactive = no such curve, though single readings can be large or run the other way. % is set by controls: 0 for no effect and ±100 for the full control effect.

SMILES	HCV inh	Pf growth 96h	Marburg entry inh	LASV entry inh	HCMV inh	Pf growth 48h
COc1ccc(-n2ncc3c(NCc4cccs4)ncnc32)cc1	u	x	7%	19%	19	99%
Cc1ccc(C2=NN(C(=O)CCl)C(c3ccco3)C2)o1 (centres undefined)	8.9µM*	6.6µM*	u	14%	-100*	10µM*
Cc1noc(C)c1NC(=O)Nc1ccc2c(c1)CC(=O)N([C@@H](C)CO)C[C@@H](C)[C@@H](CN(C)C(=O)Nc1cccc3ccccc13)O2	6%	x	x	x	13	x
O=C1CN(S(=O)(=O)c2ccccc2)C[C@H]2[C@H](c3ccc(Br)cc3)[C@H](CO)N12	x	x	x	x	-24	x
Cc1ccc(S(=O)(=O)NCc2ccncc2)cc1C(=O)NCC(C)C	u	u	-29%	-2%	-5	38%
COc1ccc(-c2ncc(CN3CCC(CO)(Cc4cccc(OC)c4)CC3)cn2)cc1	u	u	x	x	0	10µM*
Cc1ccc(NC(=O)C2CCN(S(=O)(=O)c3ccc(C(C)(C)C)cc3)CC2)cc1S(=O)(=O)N1CCOCC1	u	x	x	x	-37	x
OCC1(Cc2ccccc2C(F)(F)F)CCN(Cc2ccc3c(c2)CCO3)CC1	9%	u	u	-5%[46.1 µM]	-76*	12µM*
CCOc1ccc(OCC)c(Nc2nc3ccc(Cl)cc3n3cnnc23)c1	x	x	u	8%[46.1 µM]	-22	x
Cc1ccc2nc(Nc3nc(C)cc(-c4ccccc4)n3)[nH]c(=O)c2c1	u	6.6µM*	u	u	u	3.3µM*
O=C(O)c1ccccc1C=NN1CCCCCC1	-25%	x	17%[46.1 µM]	0%[46.1 µM]	-1	x
O=C(NCCc1ccc(Cl)cc1)C1CCN(S(=O)(=O)c2ccc(Br)s2)CC1	10µM*	u	-21%[46.1 µM]	-16%	-38	u
COCCn1c(-c2ccccc2)nc2c(c(=O)c3ccccc3n2C)c1=O	-5%	15µM*	u	-3%	x	u
COc1ccc(S(=O)(=O)N(C)C[C@@H]2OCc3cn(nn3)CCCC(=O)N([C@@H](C)CO)C[C@H]2C)cc1	x	x	x	x	-19	x
COCCNC(=S)N(CCc1c(C)[nH]c2ccc(F)cc12)Cc1ccc(C)cc1	14µM*	0%	u	u	-13	u
CC(=O)c1cc(-c2ccccc2)n(CCC(=O)Nc2ccc(C)cc2C)c1C	x	x	x	10%[46.1 µM]	0	x
COc1ccc(CNC(=O)C(C)OC(=O)c2cccc(N(C)C)c2)cc1 (centres undefined)	u	x	x	x	29	x
CCC(Sc1ccccc1C(=O)O)C(=O)O (centres undefined)	16%	x	u	9%	21	x
O=C(CCBr)N1CCN(C(=O)CCBr)CC1	x	u	x	x	x	-15%
Cc1ccc(NC2=C(NCCO)C(=O)c3ccccc3C2=O)cc1	5%	67%	u	u	14	5.9µM*
COc1ccccc1C(=O)COC(=O)c1nc(Cl)ccc1Cl	18%	-14%	17%	-1%	22	-8%
CC(C)Cc1nc(N2CCC(C(N)=O)CC2)c2nnn(Cc3ccccc3)c2n1	-16%	10µM*	-1%	2%	-11	15µM*
Cc1cccc(-c2ocnc2C(=O)Nc2ccccc2NC(=O)c2ccccn2)c1	u	u	u	u	-98*	u
NC1=NC[C@H](Cc2ccc(O)cc2)N1CC1CCCCC1	16%	2.6µM*	x	x	-5	5.9µM*
Cc1ccc(S(=O)(=O)C(CNC(=O)c2ccc(C(F)(F)F)cc2)c2ccco2)cc1 (centres undefined)	x	x	x	27%[46.1 µM]	15	x
SMILES	HCV inh	Pf growth 96h	Marburg entry inh	LASV entry inh	HCMV inh	Pf growth 48h
COc1ccc(N(CC(=O)N2CCCCCC2)S(=O)(=O)c2ccccc2[N+](=O)[O-])c(OC)c1	6%	-28%	-4%[46.1 µM]	-19%	u	12µM*
Cc1sc(NC(=O)c2ccco2)c(C(c2cccnc2)N2CCN(c3ccc(F)cc3)CC2)c1C (centres undefined)	11µM*	u	x	x	-100*	2.1µM*
CN(CC(=O)Nc1cccc(F)c1)C(=O)c1cccc(S(=O)(=O)N2CCN(c3ccccc3)CC2)c1	u	-11%	u	-3%	-77*	2%
C=CCn1c(=N)n(CC(=O)c2ccc(Br)cc2)c2ccccc21	-5%	7%	u	-28%	51	u
CCc1ccc(NS(=O)(=O)c2ccc3[nH]cc(C(=O)NC4CCCC4)c(=O)c3c2)cc1	x	x	u	8%[46.1 µM]	-7	x
Cc1ccc2scc(N3CCCCC3C)c(=O)c2c1 (centres undefined)	x	x	x	13%[46.1 µM]	8	x
Fc1cccc(/C=N/Nc2nc3ccccc3[nH]2)c1	-2%	u	-6%[46.1 µM]	-9%[46.1 µM]	23	0%
Cc1ccc(C)c2[nH]c(=O)c(CN(CCN3CCCC3)C(=O)Nc3ccc(F)cc3)cc12	u	u	u	-25%	-3	4.1µM*
COc1cccc(CCNC(=O)c2c(O)nc3c(C)cccn3c2=O)c1	x	x	u	x	23	x
CCOC(=O)c1[nH]c2ccc(F)cc2c1NC(=O)CN1CCN(C/C=C/c2ccccc2)CC1	10µM*	5.9µM*	u	u	-22	9.3µM*
CCOC(=O)N1CCN(C(=O)c2ccc(CS(=O)(=O)c3ccccc3OC)o2)CC1	13%	u	-13%	2%	24	1%
c1ccc(-n2ncc3c(NCc4cccs4)ncnc32)cc1	u	88%	u	u	58	70%
O=C(/C=C/c1ccccc1)NC(NC(=S)Nc1cc(Cl)ccc1Cl)C(Cl)(Cl)Cl (centres undefined)	u	10µM*	u	u	-2	u
C#CCOCCOCCOCCNc1nc(N2CCN(C(=O)[C@H]([C@@H](C)CC)n3cc([C@@H](N)Cc4ccc(O)cc4)nn3)CC2)nc(N2CCN(C(=O)[C@H](Cc3ccc(O)cc3)n3cc([C@@H](N)CC(C)C)nn3)CC2)n1	10%	u	x	x	-17	4.7µM*
O=C1OCC(CO)(CO)N=C1NNc1ccccc1Cl	27%	u	18%	-4%	-66*	x
C=CCCC[C@@H]1OC(=O)CNC(=O)C([C@@H](C)CC)NC(=O)[C@@H]2CCCN2C(=O)C([C@@H](C)CC)OC(=O)[C@H](Cc2ccccc2)N(C)C(=O)[C@H](C(C)C)NC(=O)C1(C)C (some centres undefined)	x	x	x	x	-73*	x
CCOC(=O)c1ccc(N2CCOCC2)c(NC(=O)c2nccnc2C(=O)O)c1	16%	-1%	x	x	-17	8%
COc1ccc([C@]23Cc4c(ccc5ccccc45)[C@H](O2)c2c(cc(-c4ccccc4)oc2=O)O3)cc1	x	x	40%[14.2 µM]	x	x	x
Cc1ccc(OCc2nc(-c3ccccc3)no2)cc1	-1%	80%	x	x	-5	95%
CCOC(=O)N1CCc2c(sc3c2c(=O)n(-c2ccccc2C(F)(F)F)c(=O)n3Cc2ccccc2C)C1	x	x	-2%[46.1 µM]	-8%[46.1 µM]	-101*	x
